“And” between values parts separate entries of the source, which are not always exact repeats. Equal entries are not always repeated. Results filed as inconclusive are left out. A call without a number means that no potency is given here. The source made the active and inactive calls. Unless noted, calls come from the whole dose curve; as a rule, active = well fitted curve in the direction sought with a large enough effect; inconclusive = small, poorly fitted or top-dose-only effect, or another doubt; inactive = no such curve, though single readings can be large; an effect the other way counts as inactive or inconclusive.
Legend:
[1] = Cell Viability - Hek293 (AID 427;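 active = compounds whose dose-response curve shows a full or clear partial loss of cell viability, called from curve shape rather than a numeric limit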;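 note: potency is the fitted concentration of half-maximal effect; cells exposed to compound for 40 hours at 37 °C before reading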); details: qHTS
In short: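 Luminescent ATP read-out (CellTiter-Glo, 20 min RT) after 40 hr compound exposure at 37 °C in complete medium. Signal normalized to DMSO (basal) and 100 uM tamoxifen (100% inhibition); concentration-response fitted with the standard Hill equation to give AC50.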

[2] = Cell Viability - MRC5 (AID 434; calls by dose curve;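 note: potency is the fitted concentration of half-maximal effect; cells exposed to compound for 40 hours at 37 °C; potency reflects cytotoxicity seen as loss of intracellular ATP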); details: MRC5 lung fibroblast viability, qHTS
In short: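 AC50 values come from Hill-equation fits of intracellular ATP loss, measured by CellTiter-Glo luminescence. Normal lung fibroblasts (MRC5) had 40 hr compound treatment at 37 C, normalized between DMSO and 100 uM tamoxifen.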

[3] = target: Mitogen-activated protein kinase 10 (Mus musculus) (UniProt Q61831); experiment: JNK3 AlphaScreen Assay (AID 530; active = well fitted curve in either direction with a large enough effect, not every such curve was filed as active;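 note: kinase came from lysate of stimulated human HepG2 cells; signal reports phosphorylation of biotinylated GST-cJun 1-79 at Ser73 with 10 µM ATP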); details: JNK3 lysate, c-Jun phosphorylation; series mostly up to 57.1 µM
In short: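 qHTS titrations with 15 min compound pre-incubation before adding ATP (10 uM final). Read-out: AlphaScreen of Ser73-phosphorylated biotin-GST-cJun using HepG2 lysate JNK3 activated by IL-1β and TNFα.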

[4] = Cellular Toxicity (caspase-3) HepG2 (AID 654); details: HepG2 caspase-3 activation, luminescence, 0% = DMSO only, 100% = tamoxifen; series mostly up to 92.2 µM;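 note: cells exposed to compound for 16 hours before reading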
In short: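 Caspase 3/7 activation in HepG2 is measured as rising luminescence after a 16 hr treatment at 37 °C. Values are scaled between DMSO basal and 100 uM tamoxifen, and AC50 is fitted with the Hill equation.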

[5] = MultiTox-Fluor Cytotoxicity Assay - LYMP1-001 - Live Cells (AID 947); details: LYMP1-001 lymphoblastoid cells, live-cell protease fluorescence viability; series mostly up to 92.2 µM
[6] = Cell Viability - LYMP2-004 (AID 966); details: LYMP2-004 lymphoblastoid cell viability, qHTS; series mostly up to 92.2 µM; note: nearly all actives have a fitted effect of over 65% in size
In short: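 qHTS cytotoxicity: human lymphoblastoid line, 24 hr compound treatment, 37 C, complete medium. Viability read as cellular ATP via luciferase luminescence; tetraoctylammonium bromide served as positive control.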

[7] = Cell Viability - LYMP2-025 (AID 976); details: LYMP2-025 lymphoblastoid cell viability; series mostly up to 92.2 µM
In short: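 Acute cytotoxicity is scored as a concentration-dependent fall in intracellular ATP, measured by luciferase luminescence, in human lymphoblastoid LYMP2-025 cells exposed to compound for 24 hours at 37 C. AC50 values come from standard Hill fits.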

[8] = Cell Viability - LYMP2-016 (AID 984); details: LYMP2-016 lymphoblastoid cell viability, qHTS; series mostly up to 92.2 µM; note: nearly all actives have a fitted effect of over 55% in size
In short: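 qHTS, 1536-well: 2500 LYMP2-016 cells/well, 5 hr 37 C, compound added, 24 hr 37 C, CellTiter-Glo 30 min RT, luminescence. Tetraoctylammonium bromide positive control. AC50 via Hill fit.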

[9] = Cell Viability - LYMP1-002 - Assay at 24 hr (AID 993); details: LYMP1-002 lymphoblastoid cells viability; series mostly up to 92.2 µM
In short: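 Acute toxicity is measured as concentration-dependent loss of cellular ATP in a human lymphoblastoid line (Coriell LYMP1-002) after 24 h treatment in complete medium. ATP is quantified by luciferase luminescence and AC50 derived by Hill modelling.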

[10] = qHTS assay for small molecule agonists of retinoid X receptor alpha signaling (AID 588544); details: HEK293T RXRa-UAS-bla, beta-lactamase reporter, 18 h; 530 nm emission
[11] = target: Thyroid hormone receptor beta (Homo sapiens) (UniProt P10828); experiment: qHTS assay for small molecule agonists of thyroid hormone receptor beta signaling (AID 588545; calls by dose curve); details: TR-UAS-bla GripTite HEK 293, beta-lactamase ratio, agonist mode, 18 h; series mostly up to 76.7 µM
Thyroid hormone receptor beta (Homo sapiens), sequence (P10828 whole entry, looked up): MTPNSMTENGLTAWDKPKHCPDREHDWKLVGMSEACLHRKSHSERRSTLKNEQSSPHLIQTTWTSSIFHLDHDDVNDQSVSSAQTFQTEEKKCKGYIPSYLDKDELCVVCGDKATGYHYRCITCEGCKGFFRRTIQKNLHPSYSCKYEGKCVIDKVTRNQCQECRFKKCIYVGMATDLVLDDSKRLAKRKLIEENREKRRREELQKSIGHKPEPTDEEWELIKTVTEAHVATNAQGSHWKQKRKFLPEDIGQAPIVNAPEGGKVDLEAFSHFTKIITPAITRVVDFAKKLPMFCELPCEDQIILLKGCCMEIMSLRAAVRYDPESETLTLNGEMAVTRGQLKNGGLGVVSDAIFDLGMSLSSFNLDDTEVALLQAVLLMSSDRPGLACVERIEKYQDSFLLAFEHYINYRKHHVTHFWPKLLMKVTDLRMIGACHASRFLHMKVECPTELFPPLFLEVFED
In short: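 Efficacy and EC50 values derive from Hill fits of qHTS titration data, normalized to 10 nM T3 and DMSO-only wells. HEK 293 reporter cells were stimulated for 18 hrs at 37 C, with beta-lactamase activity measured by CCF4 fluorescence.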

[12] = qHTS assay for small molecule antagonists of retinoid X receptor alpha signaling (AID 588546); details: HEK293T RXRa-UAS-bla, beta-lactamase ratio, antagonist mode; measured here: W530 green channel, cytotoxicity proxy;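 note: cells stimulated with 9-cis-retinoic acid as agonist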
In short: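 Beta-lactamase reporter inhibition, read as CCF4 fluorescence ratio (ex 405, em 460/530 nm) after 2 h at RT. HEK293T UAS-bla cells, 2500/well, were stimulated with 9-cis-RA at 500 or 100 nM final alongside test compound for 18 h at 37 C.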

[13] = target: Thyroid hormone receptor beta (Homo sapiens) (UniProt P10828); experiment: qHTS assay for small molecule antagonists of thyroid hormone receptor beta signaling (AID 588547; active = well fitted inhibition curve with a large enough effect in the signal ratio, with a control signal flat, not every such curve was filed as active; the % refers to the signal ratio;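 note: cells stimulated with 0.4 nM T3 agonist during compound exposure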); details: TR-UAS-bla HEK293, beta-lactamase ratio, antagonist mode, 18 h
In short: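 Inhibition of T3-driven (0.4nM final) beta-lactamase reporter activity was measured over 0.59 nM to 92 uM compound after 18 h at 37 C. The cells were GripTite HEK293 TR-UAS-bla in charcoal/dextran-stripped serum, with CCF4 ratio read-out and IC50 from Hill fits.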

[14] = MultiTox-Fluor Cytotoxicity Assay - LYMP1-002 - Dead Cells (AID 960); details: LYMP1-002 lymphoblastoid cells, dead-cell protease fluorescence; series mostly up to 46.1 µM; note: nearly all actives have a fitted effect of over 60% in size
In short: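 Cells were plated, rested 5 hr, then treated with compound dilution series for 16 hr at 37 C. After adding substrate reagent and 60 min at room temperature, dead-cell protease fluorescence gave concentration-response curves fitted by the Hill equation.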

[15] = Cell Viability - LYMP2-005 (AID 967); details: LYMP2-005 lymphoblastoid cell viability; series mostly up to 92.2 µM
In short: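 Steps: seed 2500 LYMP2-005 cells/well, incubate 5 h at 37 C, add compound, incubate 24 h at 37 C, add CellTiter-Glo, wait 30 min at RT, read luminescence. Concentration-response data fitted to Hill equation for AC50.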

[16] = Cell Viability - LYMP2-018 (AID 985); details: LYMP2-018 lymphoblastoid cells, viability (qHTS); series mostly up to 92.2 µM;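 note: compound exposure lasted 24 hr at 37 °C; nearly all actives have a fitted effect of over 50% in size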
In short: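 Seed 2500 lymphoblastoid cells per well, incubate 5 hr at 37 C, add compound and incubate 24 hr at 37 C, add CellTiter-Glo, wait 30 min at room temperature, then read luminescence.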

[17] = Cell Viability - LYMP2-022 (AID 987); details: LYMP2-022 lymphoblastoid cell viability; series mostly up to 92.2 µM; note: nearly all actives have a fitted effect of over 55% in size
In short: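 Cells were seeded at 2500 per well, rested 5 hr at 37 C, and treated with titrated compounds for 24 hr at 37 C. Cellular ATP was then quantified by luciferase luminescence, and AC50 values were derived from Hill-modelled concentration-response curves.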

[18] = Cell Viability - LYMP2-024 (AID 988); details: LYMP2-024 lymphoblastoid cell viability; series mostly up to 92.2 µM; note: nearly all actives have a fitted effect of over 60% in size
In short: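 qHTS cytotoxicity, human lymphoblastoid line, complete medium; 24 h cpd treatment, 37 C; CellTiter-Glo ATP luminescence readout; tetraoctylammonium bromide positive control; AC50 via Hill fit.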

[19] = target: Peroxisome proliferator-activated receptor gamma (Homo sapiens) (UniProt P37231); experiment: qHTS assay for small molecule agonists of peroxisome proliferator-activated receptor gamma signaling (AID 588536; active = well fitted curve in the direction sought with a large enough effect in the signal ratio, with a control signal flat, not every such curve was filed as active; the % refers to the signal ratio); details: HEK293 PPARg-UAS-bla, beta-lactamase ratio, 16 h, percent of rosiglitazone response, DMSO as zero; series mostly up to 76.7 µM
Peroxisome proliferator-activated receptor gamma (Homo sapiens), sequence (P37231 whole entry, looked up): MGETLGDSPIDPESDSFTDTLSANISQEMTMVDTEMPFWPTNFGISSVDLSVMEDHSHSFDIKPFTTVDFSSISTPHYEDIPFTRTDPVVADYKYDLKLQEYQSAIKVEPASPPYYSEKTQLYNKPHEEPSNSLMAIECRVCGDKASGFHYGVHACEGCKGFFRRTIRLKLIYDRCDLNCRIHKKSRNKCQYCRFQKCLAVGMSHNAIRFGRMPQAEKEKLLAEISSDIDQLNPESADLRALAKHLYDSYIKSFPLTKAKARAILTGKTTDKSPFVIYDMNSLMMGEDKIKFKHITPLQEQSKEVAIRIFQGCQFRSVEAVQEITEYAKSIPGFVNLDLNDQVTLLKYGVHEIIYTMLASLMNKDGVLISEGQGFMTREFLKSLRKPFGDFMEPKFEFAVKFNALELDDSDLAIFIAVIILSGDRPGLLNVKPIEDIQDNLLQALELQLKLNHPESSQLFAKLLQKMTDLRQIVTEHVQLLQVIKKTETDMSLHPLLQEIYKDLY
In short: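 Compound treatment: 16 h, 37 C, HEK293 GeneBLAzer cells. Detection: CCF4, 2 h RT. Values: Hill-fit EC50, efficacy as % of 2 uM rosiglitazone.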

[20] = target: Tumor necrosis factor (Homo sapiens) (UniProt P01375); experiment: qHTS assay to identify small molecules that stimulate Tumor Necrosis Factor-alpha (TNF-alpha) secretion (AID 651757; active = well fitted curve in the direction sought with a large enough effect in the signal ratio; the % refers to the signal ratio); details: Human cells, HTRF 665/615 ratio; series mostly up to 92.2 µM
Tumor necrosis factor (Homo sapiens), sequence (P01375 whole entry, looked up): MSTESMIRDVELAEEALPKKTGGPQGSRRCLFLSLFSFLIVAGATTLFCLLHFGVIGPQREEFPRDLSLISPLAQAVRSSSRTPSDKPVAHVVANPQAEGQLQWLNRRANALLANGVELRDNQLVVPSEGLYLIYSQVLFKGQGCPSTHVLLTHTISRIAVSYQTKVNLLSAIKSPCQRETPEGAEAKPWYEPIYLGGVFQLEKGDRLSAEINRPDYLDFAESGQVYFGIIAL
In short: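 Human monocytic THP-1 cells are plated, treated with compound and held at 37 C for 17 hrs. Labeled anti-TNF-alpha antibody mixture is then added; after 3 hr at room temperature, TR-FRET signal reports secreted TNF-alpha.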

Structure (SMILES)	Potency [1]	Potency [2]	Potency [3]	outcome [4]	outcome [5]	Potency [6]	Potency [7]	Potency [8]	Potency [9]	max response [10]	Potency [11]	max response [12]	activity change % (negative = inhibition) [13]	Potency [14]	Potency [15]	Potency [16]	Potency [17]	Potency [18]	outcome [19]	outcome [20]
O=[N+]([O-])c1cccc(CCl)c1	> 92 µM (inactive)	> 92 µM (inactive)	inactive	inactive	inactive	inactive	inactive	inactive	inactive	10.9%	inactive	8.94%	-16.3% (inactive)							
Cc1cnc[nH]1	> 92 µM (inactive)	> 92 µM (inactive)	inactive	inactive	inactive	inactive	inactive	inactive		2.59%	inactive	-10.6%	8% (inactive)	inactive	inactive	inactive	inactive	inactive	inactive	inactive
CCCC[N+](=O)[O-]	> 92 µM (inactive)	> 92 µM (inactive)	inactive	inactive	inactive	inactive	inactive	inactive		-5.28%	inactive	-4.37%	2.77% (inactive)	inactive	inactive	inactive	inactive	inactive	inactive	inactive
ClCCOCCCl	> 92 µM (inactive)	> 92 µM (inactive)	inactive	inactive	inactive	inactive	inactive		inactive	0.666%	inactive	8.9%	0.0195% (inactive)			inactive	inactive	inactive	inactive	inactive
Nc1cc(Cl)cc(Cl)c1	> 92 µM (inactive)	> 92 µM (inactive)	inactive	inactive	inactive	inactive	inactive	inactive	inactive	-17%	inactive	-5.15%		inactive	inactive	inactive	inactive	inactive	inactive	inactive
Nc1ccc(-c2ccc(N)cc2)cc1	> 92 µM (inactive)	> 92 µM (inactive)	inactive	inactive	inactive	inactive	inactive	inactive	inactive	-10.1%		-2.33%	12.4% (inactive)	inactive	inactive	inactive	inactive	inactive	inactive	
O=C(Cl)OCc1ccccc1	> 92 µM (inactive)	> 92 µM (inactive)	inactive	inactive	inactive	inactive	inactive	inactive	inactive	-1.31%		-3.27%		inactive	inactive	inactive	inactive	inactive	inactive	inactive
COC(=O)c1ccccc1N	> 92 µM (inactive)	> 92 µM (inactive)	inactive	inactive	inactive	inactive	inactive	inactive	inactive	-15.1%	inactive	0.965%	-1.98% (inactive)	inactive	inactive	inactive	inactive	inactive	inactive	inactive
O=C(Cl)c1ccccc1F	> 92 µM (inactive)	> 92 µM (inactive)	inactive		inactive	inactive	inactive	inactive	inactive	6.73%	inactive	-4.19%	-5.22% (inactive)	inactive	inactive	inactive	inactive	inactive	inactive	inactive
N#CCCC#N	> 92 µM (inactive)	> 92 µM (inactive)	inactive	inactive	inactive	inactive	inactive	inactive	inactive	-20.2%	inactive	-8.53%	5.23% (inactive)	inactive	inactive	inactive	inactive	inactive	inactive	inactive
Oc1ccc(Cl)c(Cl)c1	> 92 µM (inactive)	> 92 µM (inactive)	inactive	inactive	inactive	inactive	inactive		inactive	-8.76%		-0.477%		inactive	inactive	inactive	inactive	inactive	inactive	inactive
Nc1cc(Cl)ccc1Cl	> 92 µM (inactive)	> 92 µM (inactive)	inactive	inactive	inactive	inactive	inactive	inactive	inactive	-19.1%	inactive	1.78%	16.8% (inactive)	inactive	inactive	inactive	inactive	inactive		inactive
CCCCCOC(=O)c1ccccc1C(=O)OCCCCC	> 92 µM (inactive)	> 92 µM (inactive)		inactive	inactive	inactive	inactive	inactive	inactive	-10.9% and 3.25%	inactive	-5.52%	15.4% (inactive) and 2.77% (inactive)		inactive	inactive	inactive	inactive	inactive	inactive
CC(C)OS(C)(=O)=O	> 92 µM (inactive)	> 92 µM (inactive)	inactive	inactive	inactive	inactive	inactive		inactive	-2.85%		5.36%	8.49% (inactive)			inactive	inactive	inactive	inactive	inactive

Reference: PubChem BioAssay (NCATS)
